The panel holds about 79,000 compounds, 15% with a hit somewhere; the sample as a whole holds those more often. Unmarked numbers belong to inactive results. The source made the active and inactive calls. Rule as the data show it: active = growth inhibition above about 70%; inactive = the rest.

Assay [1] in a line: NCI Yeast Anticancer Drug Screen. Data for the rad50 strain (AID 155).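 Also: 0% = growth of vehicle-only cultures of the same strain.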 The following applies: S. cerevisiae rad50 strain growth inhibition, stronger effect = higher value. The essentials: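 Cells are treated with compound, grown, and their growth is then scored against vehicle-only cultures of the same repair-deficient yeast strain.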
Assay [2] in a line: NCI Yeast Anticancer Drug Screen. Data for the mec2-1 strain (AID 157). The following applies: S. cerevisiae mec2-1 strain, stronger effect = higher value. The method in brief: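 Compounds were applied to mec2-1 yeast cells. Their growth was then compared with that of vehicle-treated cultures to give growth inhibition.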
Assay [3] can be described thus: NCI Yeast Anticancer Drug Screen. Data for the sgs1 mgt1 strain (AID 161).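 Also: 0% = growth of cultures given vehicle only.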 The settings on record: S. cerevisiae sgs1 mgt1 strain, stronger effect = higher value. The essentials:
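This yeast growth screen uses a strain with defined DNA-repair lesions; compound-treated growth is compared with vehicle-treated growth.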

A short description of assay [4]: NCI Yeast Anticancer Drug Screen. Data for the cln2 rad14 strain (AID 165).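 Also: 0% = growth equal to vehicle treated cultures.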 The settings on record: S. cerevisiae cln2 rad14 strain, stronger effect = higher value. The essentials: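 Strain: cln2 rad14 yeast, altered in cell cycle control and DNA damage repair. Read-out: growth inhibition vs vehicle.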
Assay [5] in a line: NCI Yeast Anticancer Drug Screen. Data for the bub3 strain (AID 167). The settings on record: S. cerevisiae bub3 mutant strain, stronger effect = higher value. The method in brief: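 Part of a panel of yeast mutants defective in DNA damage repair or cell cycle regulation. Each strain is grown with compound, and inhibition is calculated relative to solvent-treated cultures.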
A short description of assay [6]: NCI Yeast Anticancer Drug Screen. Data for the mlh1 rad18 strain (AID 175). The following applies: S. cerevisiae mlh1 rad18 strain growth inhibition, stronger effect = higher value. The essentials:
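A repair-deficient yeast strain is exposed to test compound, and growth is scored relative to vehicle-treated controls.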

Where [7] appears, read: at 5.0 µM (retest, dose inferred, filed as 0.5).
Setting [8] is: at 50.0 µM (retest, dose inferred, filed as 5.0).

For the compound `Nc1ccc(CCCCCc2ccc(N)cc2)cc1`, the growth inhibition was -3% in assay [1] (setting [7]); 80% (active) in assay [1] (setting [8]); 98.6% (active) in assay [1] (at 50.0 µM); -9% in assay [2] (setting [7]); 99% (active) in assay [2] (setting [8]); 99% (active) in assay [2] (at 50.0 µM). Besides, the growth inhibition in assay [3] (setting [7]) was 10%; in assay [3] (setting [8]), 96% (active); in assay [3] (at 50.0 µM), 98.9% (active); in assay [4] (setting [7]) it was 1%; in assay [4] (setting [8]), 54%; in assay [4] (at 50.0 µM) it was 98% (active). Besides, the growth inhibition is -6% in assay [5] (setting [7]); 83% (active) in assay [5] (setting [8]); 98.7% (active) in assay [5] (at 50.0 µM); -1% in assay [6] (setting [7]); 98% (active) in assay [6] (setting [8]); 98.7% (active) in assay [6] (at 50.0 µM).

Take `COc1ccc2ccc3c(c2c1)CCC(C(=O)O)C3CC(=O)O` (stereo not given): the growth inhibition in assay [1] (setting [7]) is -9%; in assay [1] (setting [8]), 9%; in assay [1] (at 50.0 µM), 41.9%; in assay [2] (setting [7]), -17%; in assay [2] (setting [8]), 0%; in assay [2] (at 50.0 µM), 97.5% (active). In addition, the growth inhibition was -11% in assay [3] (setting [7]); 12% in assay [3] (setting [8]); 43.6% in assay [3] (at 50.0 µM); 0% in assay [4] (setting [7]); 27% in assay [4] (setting [8]); 93.8% (active) in assay [4] (at 50.0 µM). Besides, the growth inhibition was -11% in assay [5] (setting [7]); 26% in assay [5] (setting [8]); 77.2% (active) in assay [5] (at 50.0 µM); -30% in assay [6] (setting [7]); 35% in assay [6] (setting [8]); 84% (active) in assay [6] (at 50.0 µM).

In the case of `CSCSCC(CO)NC(=O)/C=C/c1c(C)[nH]c(=O)[nH]c1=O` (stereo not given), the growth inhibition in assay [1] (setting [7]) was -2%; in assay [1] (setting [8]), 0%; in assay [1] (at 50.0 µM) it was 92.5% (active); in assay [2] (setting [7]), 1%; in assay [2] (setting [8]), 7%; in assay [2] (at 50.0 µM), 94.2% (active). Further, the growth inhibition was 1% in assay [3] (setting [7]); 4% in assay [3] (setting [8]); 93.8% (active) in assay [3] (at 50.0 µM); -3% in assay [4] (setting [7]); -11% in assay [4] (setting [8]); 92.2% (active) in assay [4] (at 50.0 µM). The growth inhibition is 3% in assay [5] (setting [7]); 21% in assay [5] (setting [8]); 92.8% (active) in assay [5] (at 50.0 µM); 3% in assay [6] (setting [7]); 8% in assay [6] (setting [8]); 92.9% (active) in assay [6] (at 50.0 µM).

For the compound `O=C(c1ccc(Cl)cc1)C1N=NCC1c1ccccc1` (stereo not given), the growth inhibition in assay [1] (setting [7]) was 3%; in assay [1] (setting [8]) it was 33%; in assay [1] (at 50.0 µM), -2.2%; in assay [2] (setting [7]), 9%; in assay [2] (setting [8]), 52%; in assay [2] (at 50.0 µM) it was 22.8%. The growth inhibition in assay [3] (setting [7]) was 4%; in assay [3] (setting [8]), 50%; in assay [3] (at 50.0 µM), 29.2%; in assay [4] (setting [7]) it was 4%; in assay [4] (setting [8]), 59%; in assay [4] (at 50.0 µM) it was 12.8%. Also, the growth inhibition is 4% in assay [5] (setting [7]); 85% (active) in assay [5] (setting [8]); 87% (active) in assay [5] (at 50.0 µM); -8% in assay [6] (setting [7]); 53% in assay [6] (setting [8]); 43% in assay [6] (at 50.0 µM).

Turning to `CCCCCCCCCCCC#CCCCCC(=O)O`, the growth inhibition is 87% (active) in assay [1] (setting [7]); 94% (active) in assay [1] (setting [8]); 56.8% in assay [1] (at 50.0 µM); 95% (active) in assay [2] (setting [7]); 97% (active) in assay [2] (setting [8]); 62.5% in assay [2] (at 50.0 µM). Also, the growth inhibition in assay [3] (setting [7]) is 93% (active); in assay [3] (setting [8]), 96% (active); in assay [3] (at 50.0 µM), 83.7% (active); in assay [4] (setting [7]), 27%; in assay [4] (setting [8]), 91% (active); in assay [4] (at 50.0 µM) it was 61%. The growth inhibition was 96% (active) in assay [5] (setting [7]); 95% (active) in assay [5] (setting [8]); 67.7% in assay [5] (at 50.0 µM); 96% (active) in assay [6] (setting [7]); 95% (active) in assay [6] (setting [8]); 60% in assay [6] (at 50.0 µM).

`Nc1ncnc2nc(-c3ccc(C[P+](c4ccccc4)(c4ccccc4)c4ccccc4)cc3)[nH]c12`: the growth inhibition in assay [1] (setting [7]) is -6%; in assay [1] (setting [8]), 77% (active); in assay [1] (at 50.0 µM) it was 72% (active); in assay [2] (setting [7]) it was 11%; in assay [2] (setting [8]), 43%; in assay [2] (at 50.0 µM), 66.2%. Besides, the growth inhibition is 0% in assay [3] (setting [7]); 78% (active) in assay [3] (setting [8]); 73.8% (active) in assay [3] (at 50.0 µM); -10% in assay [4] (setting [7]); 61% in assay [4] (setting [8]); 62.6% in assay [4] (at 50.0 µM). Besides, the growth inhibition in assay [5] (setting [7]) is 11%; in assay [5] (setting [8]), 61%; in assay [5] (at 50.0 µM), 54.8%; in assay [6] (setting [7]), -6%; in assay [6] (setting [8]) it was 83% (active); in assay [6] (at 50.0 µM), 69.8%.

As for `c1ccc2c(c1)cc(C1NCCc3[nH]cnc31)c1ccccc12` (stereo not given), the growth inhibition in assay [1] (setting [7]) is 13%; in assay [1] (setting [8]), 80% (active); in assay [1] (at 50.0 µM), 47%; in assay [2] (setting [7]) it was -4%; in assay [2] (setting [8]) it was 83% (active); in assay [2] (at 50.0 µM), 1.5%. Moreover, the growth inhibition in assay [3] (setting [7]) is 16%; in assay [3] (setting [8]), 82% (active); in assay [3] (at 50.0 µM), -15.3%; in assay [4] (setting [7]), 26%; in assay [4] (setting [8]), 71% (active); in assay [4] (at 50.0 µM), 30.4%. In addition, the growth inhibition in assay [5] (setting [7]) is 13%; in assay [5] (setting [8]), 96% (active); in assay [5] (at 50.0 µM) it was 11.1%; in assay [6] (setting [7]), -21%; in assay [6] (setting [8]) it was 97% (active); in assay [6] (at 50.0 µM), 61.9%.

`C=CC(=O)N1C/C(=C\c2ccccc2)C(=O)/C(=C/c2ccccc2)C1`: the growth inhibition in assay [1] (setting [7]) is 44%; in assay [1] (setting [8]), 75% (active); in assay [1] (at 50.0 µM), 73.8% (active); in assay [2] (setting [7]) it was 37%; in assay [2] (setting [8]), 80% (active); in assay [2] (at 50.0 µM) it was 80.2% (active). Moreover, the growth inhibition in assay [3] (setting [7]) is 49%; in assay [3] (setting [8]) it was 90% (active); in assay [3] (at 50.0 µM), 71.7% (active); in assay [4] (setting [7]) it was 39%; in assay [4] (setting [8]), 58%; in assay [4] (at 50.0 µM), 48.2%. For the same compound, the growth inhibition in assay [5] (setting [7]) was 40%; in assay [5] (setting [8]) it was 87% (active); in assay [5] (at 50.0 µM), 78.5% (active); in assay [6] (setting [7]), 50%; in assay [6] (setting [8]), 94% (active); in assay [6] (at 50.0 µM), 84.7% (active).

With `CC1(c2ccccc2)OC(=O)C=CC1=O` (stereo not given), the growth inhibition in assay [1] (setting [7]) was 15%; in assay [1] (setting [8]), 99% (active); in assay [1] (at 50.0 µM) it was 99.4% (active); in assay [2] (setting [7]), 28%; in assay [2] (setting [8]), 98% (active); in assay [2] (at 50.0 µM), 99.7% (active). The growth inhibition is 21% in assay [3] (setting [7]); 97% (active) in assay [3] (setting [8]); 99.5% (active) in assay [3] (at 50.0 µM); 8% in assay [4] (setting [7]); 100% (active) in assay [4] (setting [8]); 99% (active) in assay [4] (at 50.0 µM). Besides, the growth inhibition in assay [5] (setting [7]) is 32%; in assay [5] (setting [8]), 100% (active); in assay [5] (at 50.0 µM), 99.5% (active); in assay [6] (setting [7]), 27%; in assay [6] (setting [8]) it was 99% (active); in assay [6] (at 50.0 µM), 99.5% (active).

As for `COC1/C=C/OC2(C)Oc3c(C)c(O)c4c(c3C2=O)C(=O)c2cnc(nc2C4=O)/C(C)=C\C=C\C(C)C(O)C(C)C(O)C(C)C(OC(C)=O)C1C` (stereo not given), the growth inhibition is 10% in assay [1] (setting [7]); 97% (active) in assay [1] (setting [8]); 53.9% in assay [1] (at 50.0 µM); 17% in assay [2] (setting [7]); 99% (active) in assay [2] (setting [8]); 55.2% in assay [2] (at 50.0 µM). Also, the growth inhibition was 9% in assay [3] (setting [7]); 99% (active) in assay [3] (setting [8]); 42.2% in assay [3] (at 50.0 µM); 36% in assay [4] (setting [7]); 97% (active) in assay [4] (setting [8]); 56.1% in assay [4] (at 50.0 µM). The growth inhibition is 23% in assay [5] (setting [7]); 98% (active) in assay [5] (setting [8]); 48.9% in assay [5] (at 50.0 µM); 20% in assay [6] (setting [7]); 98% (active) in assay [6] (setting [8]); 50.9% in assay [6] (at 50.0 µM).

Source of the values: PubChem BioAssay (NCI).
